{"source": "the supplement of paper PMC11001985", "note": "A number with no mark means an inactive call."}
{"compound": "C#CCNC(=O)CCSSCCC(=O)NCCc1ccc(C=O)c(C=O)c1", "experiment": "lysine labeling ratio R10:1 (500 µM / 50 µM probe), SILAC-ABPP in living cells; higher = lower intrinsic lysine reactivity toward the probe, active = 2 or less", "settings": "HeLa; probe concentrations 500 vs 50 µM", "summary_of_the_method": "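An alkyne-tagged lysine probe with a disulfide linker labelled living HeLa cells in PBS at room temperature at either 50 µM or 500 µM, using SILAC light and heavy cells in forward and reverse label swaps. Lysates were mixed, clicked to biotin-azide, trypsin-digested, enriched on neutravidin, DTT-released, alkylated and measured by LC-MS/MS on a TIMS-TOF Pro. Each lysine's R is the filtered median high-probe/low-probe MS1 peptide ratio, combined as the median over forward and reverse replicates, with 20 as the upper limit.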"}
{"target": "STOML2 (lysine site: K187) (UniProt Q9UJZ1)", "lysine labeling ratio R10:1": "1.1 (active)"}
{"target": "UniProt Q8WXI7 (lysine site: K13558)", "lysine labeling ratio R10:1": 5.1}
{"target": "SLC25A13 (lysine site: K235) (UniProt Q9UJS0)", "sequence (Q9UJS0 whole entry)": "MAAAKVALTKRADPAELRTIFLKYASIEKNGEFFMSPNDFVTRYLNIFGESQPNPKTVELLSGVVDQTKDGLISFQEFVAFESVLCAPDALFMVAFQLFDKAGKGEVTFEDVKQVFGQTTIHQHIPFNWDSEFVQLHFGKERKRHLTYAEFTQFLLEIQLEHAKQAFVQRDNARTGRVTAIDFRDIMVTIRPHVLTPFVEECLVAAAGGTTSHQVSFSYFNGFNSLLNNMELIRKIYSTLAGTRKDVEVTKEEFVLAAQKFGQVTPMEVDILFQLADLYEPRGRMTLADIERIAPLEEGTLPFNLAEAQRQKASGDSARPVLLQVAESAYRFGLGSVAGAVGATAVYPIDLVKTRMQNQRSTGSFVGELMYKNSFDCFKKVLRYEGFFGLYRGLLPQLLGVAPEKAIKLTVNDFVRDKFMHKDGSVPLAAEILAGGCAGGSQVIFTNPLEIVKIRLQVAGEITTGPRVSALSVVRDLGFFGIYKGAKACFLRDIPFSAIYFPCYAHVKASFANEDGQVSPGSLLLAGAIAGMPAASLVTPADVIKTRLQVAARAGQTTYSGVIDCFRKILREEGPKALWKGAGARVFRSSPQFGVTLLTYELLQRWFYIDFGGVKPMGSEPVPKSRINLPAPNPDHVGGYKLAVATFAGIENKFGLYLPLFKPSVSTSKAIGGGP", "lysine labeling ratio R10:1": 2.23}
{"target": "CXADR (lysine site: K88) (UniProt P78310)", "lysine labeling ratio R10:1": "1.11 (active)"}
{"target": "CD9 (lysine site: K135) (UniProt P21926)", "lysine labeling ratio R10:1": 3.43}
{"target": "HNRNPC (lysine site: K170) (UniProt P07910)", "lysine labeling ratio R10:1": 2.35}
{"target": "PSMA7 (lysine site: K28) (UniProt O14818)", "lysine labeling ratio R10:1": 2.85}
{"target": "TFRC (lysine site: K145) (UniProt P02786)", "lysine labeling ratio R10:1": 2.7}
{"target": "ILF3 (lysine site: K535) (UniProt Q12906)", "lysine labeling ratio R10:1": "0.982 (active)"}
{"target": "UniProt Q16629 (lysine site: K24)", "sequence (Q16629 whole entry)": "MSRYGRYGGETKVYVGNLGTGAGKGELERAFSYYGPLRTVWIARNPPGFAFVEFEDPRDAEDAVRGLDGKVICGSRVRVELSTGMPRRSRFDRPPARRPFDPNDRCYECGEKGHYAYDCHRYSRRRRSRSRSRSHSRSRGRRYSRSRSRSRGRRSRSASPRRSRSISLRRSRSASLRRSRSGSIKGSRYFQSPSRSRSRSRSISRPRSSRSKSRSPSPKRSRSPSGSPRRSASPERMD", "lysine labeling ratio R10:1": 3}
{"target": "PFN1 (lysine site: K70) (UniProt P07737)", "lysine labeling ratio R10:1": 2.2}
{"target": "MYH9 (lysine site: K1219) (UniProt P35579)", "lysine labeling ratio R10:1": 2.49}
{"target": "FAT4 (lysine site: K2566) (UniProt Q6V0I7)", "lysine labeling ratio R10:1": 2.59}
{"target": "UniProt Q16363 (lysine site: K1330)", "lysine labeling ratio R10:1": 2.83}
{"target": "AHNAK (lysine site: K2993) (UniProt Q09666)", "lysine labeling ratio R10:1": "1 (active)"}
{"target": "STS (lysine site: K368) (UniProt P08842)", "lysine labeling ratio R10:1": "1.48 (active)"}
{"target": "UniProt O95084 (lysine site: K185)", "lysine labeling ratio R10:1": 2.74}
{"target": "TKT (lysine site: K283) (UniProt P29401)", "lysine labeling ratio R10:1": 7.35}
{"target": "LRPAP1 (lysine site: K323) (UniProt P30533)", "lysine labeling ratio R10:1": 2.24}
{"target": "SEMA3C (lysine site: K391) (UniProt Q99985)", "lysine labeling ratio R10:1": 4.13}
{"target": "UniProt P55072 (lysine site: K754)", "lysine labeling ratio R10:1": 2.84}
{"target": "LDLR (lysine site: K782) (UniProt P01130)", "sequence (P01130 whole entry)": "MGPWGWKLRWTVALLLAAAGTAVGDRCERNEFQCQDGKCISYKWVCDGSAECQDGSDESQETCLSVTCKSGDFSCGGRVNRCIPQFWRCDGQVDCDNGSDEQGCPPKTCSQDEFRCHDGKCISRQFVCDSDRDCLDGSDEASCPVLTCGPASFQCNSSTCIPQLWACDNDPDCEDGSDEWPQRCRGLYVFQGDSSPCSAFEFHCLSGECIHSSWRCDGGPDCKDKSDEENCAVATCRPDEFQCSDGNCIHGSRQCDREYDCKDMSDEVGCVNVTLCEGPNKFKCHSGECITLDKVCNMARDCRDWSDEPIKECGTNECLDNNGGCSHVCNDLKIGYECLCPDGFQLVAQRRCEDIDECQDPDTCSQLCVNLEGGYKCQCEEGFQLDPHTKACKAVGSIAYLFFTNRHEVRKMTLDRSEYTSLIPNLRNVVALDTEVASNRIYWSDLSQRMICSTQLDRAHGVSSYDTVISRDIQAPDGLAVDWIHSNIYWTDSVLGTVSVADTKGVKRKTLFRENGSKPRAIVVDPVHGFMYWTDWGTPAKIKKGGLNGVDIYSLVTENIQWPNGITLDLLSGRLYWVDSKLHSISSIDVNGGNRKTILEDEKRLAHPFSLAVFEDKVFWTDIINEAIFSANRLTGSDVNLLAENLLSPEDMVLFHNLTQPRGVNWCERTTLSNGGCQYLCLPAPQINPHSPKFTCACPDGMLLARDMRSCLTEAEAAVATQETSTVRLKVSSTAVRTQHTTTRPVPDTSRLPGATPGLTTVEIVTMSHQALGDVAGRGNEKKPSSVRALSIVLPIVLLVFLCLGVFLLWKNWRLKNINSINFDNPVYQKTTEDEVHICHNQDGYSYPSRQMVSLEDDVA", "lysine labeling ratio R10:1": 3.22}
{"target": "UniProt Q9BZM4 (lysine site: K148)", "sequence (Q9BZM4 whole entry)": "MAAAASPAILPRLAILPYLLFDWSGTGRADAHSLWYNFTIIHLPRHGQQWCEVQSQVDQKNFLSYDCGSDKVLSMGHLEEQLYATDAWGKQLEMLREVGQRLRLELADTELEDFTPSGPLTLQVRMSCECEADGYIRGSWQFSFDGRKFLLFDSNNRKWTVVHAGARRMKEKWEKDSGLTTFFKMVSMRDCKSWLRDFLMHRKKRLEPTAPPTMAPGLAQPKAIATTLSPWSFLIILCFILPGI", "lysine labeling ratio R10:1": 2.1}
{"target": "B4GAT1 (lysine site: K60) (UniProt O43505)", "sequence (O43505 whole entry, one chain of several)": "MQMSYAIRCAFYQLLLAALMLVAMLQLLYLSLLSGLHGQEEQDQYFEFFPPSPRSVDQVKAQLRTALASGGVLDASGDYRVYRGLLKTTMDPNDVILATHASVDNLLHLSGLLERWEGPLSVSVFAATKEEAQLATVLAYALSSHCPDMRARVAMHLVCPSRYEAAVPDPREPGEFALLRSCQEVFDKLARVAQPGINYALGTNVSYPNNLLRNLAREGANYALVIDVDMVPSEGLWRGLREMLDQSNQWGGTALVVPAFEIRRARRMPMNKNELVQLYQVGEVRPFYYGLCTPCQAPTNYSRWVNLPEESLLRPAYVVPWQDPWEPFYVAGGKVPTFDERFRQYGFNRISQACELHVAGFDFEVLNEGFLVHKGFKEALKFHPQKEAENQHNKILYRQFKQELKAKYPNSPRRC", "lysine labeling ratio R10:1": 7.79}
{"target": "HNRNPL (lysine site: K493) (UniProt P14866)", "lysine labeling ratio R10:1": "1.94 (active)"}
{"target": "UniProt Q15149 (lysine site: K792)", "lysine labeling ratio R10:1": "1.45 (active)"}
{"target": "UniProt P62316 (lysine site: K18)", "lysine labeling ratio R10:1": 2.06}
{"target": "FLNA (lysine site: K1164) (UniProt P21333)", "lysine labeling ratio R10:1": "1.16 (active)"}
{"target": "HSPA8 (lysine site: K319) (UniProt P11142)", "lysine labeling ratio R10:1": 4.74}
{"target": "GPC1 (lysine site: K358) (UniProt P35052)", "sequence (P35052 whole entry)": "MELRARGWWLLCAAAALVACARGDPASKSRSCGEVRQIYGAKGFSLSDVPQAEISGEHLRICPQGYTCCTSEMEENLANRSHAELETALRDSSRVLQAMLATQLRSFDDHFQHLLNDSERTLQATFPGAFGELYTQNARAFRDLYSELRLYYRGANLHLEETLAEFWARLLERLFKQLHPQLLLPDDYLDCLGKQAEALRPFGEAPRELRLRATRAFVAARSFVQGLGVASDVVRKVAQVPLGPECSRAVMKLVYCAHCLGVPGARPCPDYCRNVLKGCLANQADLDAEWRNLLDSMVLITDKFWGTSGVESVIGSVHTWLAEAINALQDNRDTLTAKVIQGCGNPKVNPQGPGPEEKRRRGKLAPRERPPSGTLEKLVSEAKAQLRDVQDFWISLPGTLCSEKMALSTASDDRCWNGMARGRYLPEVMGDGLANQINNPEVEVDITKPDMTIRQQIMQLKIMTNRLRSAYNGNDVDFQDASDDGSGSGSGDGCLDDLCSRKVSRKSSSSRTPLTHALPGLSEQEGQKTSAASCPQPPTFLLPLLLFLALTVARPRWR", "lysine labeling ratio R10:1": "1.32 (active)"}
{"target": "LAMA5 (lysine site: K1854) (UniProt O15230)", "lysine labeling ratio R10:1": 3.02}
{"target": "AHNAK (lysine site: K563) (UniProt Q09666)", "lysine labeling ratio R10:1": 2.5}
{"target": "A2M (lysine site: K116) (UniProt P01023)", "sequence (P01023 whole entry)": "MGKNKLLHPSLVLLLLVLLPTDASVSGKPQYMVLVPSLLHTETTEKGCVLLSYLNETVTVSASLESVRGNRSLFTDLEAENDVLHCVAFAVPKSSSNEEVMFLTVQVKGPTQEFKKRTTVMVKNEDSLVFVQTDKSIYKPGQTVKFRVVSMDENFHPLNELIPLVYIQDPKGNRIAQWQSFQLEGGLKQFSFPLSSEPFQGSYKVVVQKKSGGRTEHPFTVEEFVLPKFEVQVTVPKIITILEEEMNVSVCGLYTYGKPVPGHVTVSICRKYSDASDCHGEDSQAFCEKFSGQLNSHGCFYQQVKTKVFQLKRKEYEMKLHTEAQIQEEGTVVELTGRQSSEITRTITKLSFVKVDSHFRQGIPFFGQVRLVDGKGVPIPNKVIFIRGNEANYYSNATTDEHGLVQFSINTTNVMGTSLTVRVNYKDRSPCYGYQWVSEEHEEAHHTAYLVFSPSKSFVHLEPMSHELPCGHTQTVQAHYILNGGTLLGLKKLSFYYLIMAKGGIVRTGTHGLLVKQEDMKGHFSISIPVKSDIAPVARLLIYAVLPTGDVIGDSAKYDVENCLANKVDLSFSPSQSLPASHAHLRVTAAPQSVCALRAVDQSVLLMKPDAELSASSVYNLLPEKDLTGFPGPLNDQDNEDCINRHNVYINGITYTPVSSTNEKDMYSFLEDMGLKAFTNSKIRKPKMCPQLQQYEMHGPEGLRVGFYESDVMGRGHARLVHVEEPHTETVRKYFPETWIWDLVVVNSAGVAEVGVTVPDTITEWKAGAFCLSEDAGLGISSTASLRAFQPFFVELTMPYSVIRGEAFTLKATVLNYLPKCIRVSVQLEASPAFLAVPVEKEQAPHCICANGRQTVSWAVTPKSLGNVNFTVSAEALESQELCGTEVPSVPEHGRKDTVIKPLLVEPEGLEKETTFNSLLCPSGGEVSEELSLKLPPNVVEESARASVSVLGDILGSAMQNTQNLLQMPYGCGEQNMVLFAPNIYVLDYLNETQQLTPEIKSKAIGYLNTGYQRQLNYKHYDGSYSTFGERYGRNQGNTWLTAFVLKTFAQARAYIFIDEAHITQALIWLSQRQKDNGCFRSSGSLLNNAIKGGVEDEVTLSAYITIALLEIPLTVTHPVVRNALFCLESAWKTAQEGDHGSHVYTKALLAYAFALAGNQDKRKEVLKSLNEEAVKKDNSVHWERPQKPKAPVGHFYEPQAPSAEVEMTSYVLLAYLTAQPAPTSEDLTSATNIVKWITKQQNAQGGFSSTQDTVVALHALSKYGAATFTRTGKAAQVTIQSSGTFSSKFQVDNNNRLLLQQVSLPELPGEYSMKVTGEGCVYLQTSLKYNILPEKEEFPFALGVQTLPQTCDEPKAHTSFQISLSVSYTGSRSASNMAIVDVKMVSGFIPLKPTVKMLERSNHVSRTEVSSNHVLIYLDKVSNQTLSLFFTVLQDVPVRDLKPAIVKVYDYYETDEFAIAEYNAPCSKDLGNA", "lysine labeling ratio R10:1": "0.757 (active)"}
{"target": "AGRN (lysine site: K383) (UniProt O00468)", "lysine labeling ratio R10:1": 12.9}
{"target": "PPL (lysine site: K492) (UniProt O60437)", "lysine labeling ratio R10:1": "1.71 (active)"}
{"target": "CD97 (lysine site: K422) (UniProt P48960)", "lysine labeling ratio R10:1": 2.07}
{"target": "RPL3 (lysine site: K356) (UniProt P39023)", "lysine labeling ratio R10:1": 2.08}
{"target": "CCT3 (lysine site: K427) (UniProt P49368)", "sequence (P49368 whole entry)": "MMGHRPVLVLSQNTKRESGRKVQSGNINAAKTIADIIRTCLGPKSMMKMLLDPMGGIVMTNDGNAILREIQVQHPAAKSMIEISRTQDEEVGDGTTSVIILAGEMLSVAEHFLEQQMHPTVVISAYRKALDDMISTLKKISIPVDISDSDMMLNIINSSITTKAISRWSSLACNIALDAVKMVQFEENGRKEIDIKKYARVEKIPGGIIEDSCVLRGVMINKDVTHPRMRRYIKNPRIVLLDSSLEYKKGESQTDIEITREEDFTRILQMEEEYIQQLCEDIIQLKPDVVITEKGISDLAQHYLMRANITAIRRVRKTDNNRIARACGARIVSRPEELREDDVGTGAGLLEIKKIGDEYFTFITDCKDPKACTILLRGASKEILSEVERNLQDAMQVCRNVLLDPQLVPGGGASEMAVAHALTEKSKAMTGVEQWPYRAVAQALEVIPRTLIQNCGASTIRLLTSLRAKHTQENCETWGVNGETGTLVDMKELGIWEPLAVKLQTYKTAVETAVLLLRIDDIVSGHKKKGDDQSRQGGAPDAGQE", "lysine labeling ratio R10:1": "0.772 (active)"}
{"target": "PTPRS (lysine site: K897) (UniProt Q13332)", "lysine labeling ratio R10:1": 2.19}
{"target": "PDCD6IP (lysine site: K690) (UniProt Q8WUM4)", "lysine labeling ratio R10:1": 2.89}
